This is a sample that favours compounds with a hit; in the whole collection about 28% have one here.
CD11b adhes inh: blocks human CD11b/CD18 adhesion to fibrinogen; P05107+P11215; K562 CD11b/CD18 adhesion to fibrinogen, ATPlite luminescence; Mn2+ added to activate the integrin; inhibition, % at 10 µM; 93,000 compounds, 0.54% hits; AID 1497;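 active = primary inhibition of 50% or more at 10 µM, then 40% or more on retest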
Target sequence (P05107 whole entry, looked up, other chains not shown): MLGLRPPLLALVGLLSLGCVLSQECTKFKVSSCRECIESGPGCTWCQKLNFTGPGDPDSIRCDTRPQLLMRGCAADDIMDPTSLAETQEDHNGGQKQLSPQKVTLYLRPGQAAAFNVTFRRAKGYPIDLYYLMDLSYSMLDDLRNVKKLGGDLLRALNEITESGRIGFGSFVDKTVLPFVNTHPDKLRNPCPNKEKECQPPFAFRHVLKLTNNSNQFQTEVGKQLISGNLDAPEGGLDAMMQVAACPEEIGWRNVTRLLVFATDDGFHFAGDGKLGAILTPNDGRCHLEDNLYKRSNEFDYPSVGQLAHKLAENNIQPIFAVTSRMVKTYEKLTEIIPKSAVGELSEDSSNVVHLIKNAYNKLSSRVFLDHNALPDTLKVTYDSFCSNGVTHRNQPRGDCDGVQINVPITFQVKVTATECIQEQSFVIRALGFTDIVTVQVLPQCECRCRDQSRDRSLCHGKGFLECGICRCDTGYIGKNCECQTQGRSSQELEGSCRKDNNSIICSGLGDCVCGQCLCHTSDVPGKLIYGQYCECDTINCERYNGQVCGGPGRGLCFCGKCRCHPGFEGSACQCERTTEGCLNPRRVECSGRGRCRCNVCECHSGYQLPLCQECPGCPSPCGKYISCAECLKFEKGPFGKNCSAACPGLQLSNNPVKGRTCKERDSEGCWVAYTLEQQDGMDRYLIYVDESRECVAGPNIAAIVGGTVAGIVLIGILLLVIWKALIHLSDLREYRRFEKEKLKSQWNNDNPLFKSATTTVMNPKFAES
CYP2C9 act: CYP2C9 (human) activation | recombinant CYP2C9, luciferin-H conversion, luminescence; hits give high values; factor 1 = untreated enzyme, 0 = blocked | activation factor at 5 µM | 96,000 compounds, 1.4% hits | AID 1024;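 active = activation factor of 2 or more for CYP2C9 at a 5 µM dose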
CYP2C9 inh: inhibitors of human CYP2C9; inhibition, % at 5 µM; AID 777; P11712; CYP2C9 Supersomes, luciferin-H conversion, luminescence; 96,000 compounds, 20% hits;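 active = blocking of liver enzyme CYP2C9 beyond about 50% at 5 µM, limit read from the data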
CYP2C19 inhib: inhibitors of human CYP2C19. P33261. CYP2C19 Supersomes, luciferin-H EGE luminescence, 30 min. inhibition, % at 5 µM. 96,000 compounds, 21% hits;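 active = CYP2C19 inhibition above a set limit at 5 µM in the primary screen, cut at about 50% in these data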
Mac1 fbg enh: enhancers of human CD11b/CD18 binding to fibrinogen; AID 1499; activation, % at 10 µM; 93,000 compounds, 0.07% hits; K562 CD11b/CD18 adhesion to fibrinogen, ATPlite luminescence; P05107+P11215;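 active = 10 µM primary screen giving 50% or more activity, confirmed by 40% or more on retest at that dose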
CYP2C19 activ: increases human CYP2C19 enzyme activity | P33261 | recombinant CYP2C19, luciferin-H EGE luminescence; hits give high values; 0 = fully inhibited enzyme, 1 = untreated enzyme | activation factor at 5 µM | 96,000 tested, under 10 active;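 active = activation factor of at least 2 at 5 µM in the primary screen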
Of the large screens only hits and unclear results are named; the others gave an inactive call.

Cc1ccc(C=Nc2ccc(N(C)C)cc2)o1	CYP2C19 inhib 52
C=C(C)CSc1nnc(CCNC(=O)OC(C)(C)C)o1	CYP2C19 inhib 87.4
CCOC(=O)/C(N=Nc1ccc(Cl)cc1)=C(/O)c1ccc([N+](=O)[O-])cc1	none
CCCCOC(=O)Nc1cccc(Cl)c1C	CYP2C19 inhib 56
CCCc1[nH][nH]c(=O)c1C(c1cccc(Cl)c1)C(C#N)C#N (centres undefined)	CYP2C9 inh 75, CYP2C19 inhib 75
CCOC(=O)c1sc(C)c(C(=O)NC2CCCCC2)c1N	CYP2C9 act 2.3
N#CC1=C(N)OC2=C(C(=O)CCC2)C1c1ccc(OC(=O)N2CCOCC2)cc1 (centres undefined)	none
Cc1cc(C)n2nc(SCC(=O)N(C)Cc3ccccc3)nc2n1	none
CCCc1nc2c(o1)CC(CC(C)SCC)CC2=O (centres undefined)	CYP2C19 inhib 51.2
CC(C)OC(=O)c1cccc(C(=O)OCc2ccco2)n1	none
COc1ccccc1NC(=O)Cc1csc(N)n1	none
Cc1c(C(=O)NCCC2=CCCCC2)cccc1[N+](=O)[O-]	none
Cc1ccc2[nH]c(=O)c(CN(CC3CCCO3)S(=O)(=O)c3c(C)ccc4nsnc34)cc2c1 (centres undefined)	CYP2C9 inh 51.7
N#Cc1nc(COc2ccccc2F)oc1NCc1ccc(F)cc1	CYP2C9 inh 72, CYP2C19 inhib 55
O=C(Nc1nc2ccc(S(=O)(=O)N3CCCC3)cc2s1)C1CCCCC1	CYP2C9 inh 64 (no result: CD11b adhes inh, Mac1 fbg enh)
O=C(NC(=S)Nn1cnc2c(cnn2-c2ccccc2)c1=O)c1ccccc1	none (no result: CYP2C9 act, CYP2C9 inh, CYP2C19 inhib, CYP2C19 activ)
CCn1c(COc2ccc(Cl)c(C)c2)nnc1SCC(=O)N1CCCC1	none (no result: CD11b adhes inh, Mac1 fbg enh)
CCOC(=O)c1nnn(-c2nonc2N)c1COc1ccc(F)cc1	CYP2C9 inh 81
O=C(Nc1nc(N2C(=O)c3ccccc3C2=O)n(-c2ccccc2)n1)c1ccc(Cl)cc1	none
COc1ccc(-c2nnc3sc(CCN4C(=O)c5ccccc5C4=O)nn23)cc1	none
Cc1ccc(NC(=O)c2sc3nc[nH]c(=O)c3c2C)c(C)c1	none (no result: CD11b adhes inh, Mac1 fbg enh)
Cc1ccc(NC(=O)C2CCCN(S(=O)(=O)c3cccs3)C2)cc1 (centres undefined)	none
Cc1nnc(N2C(=O)c3cccc4cccc(c34)C2=O)s1	none
CCOC(=O)CC(/C(C)=N\O)c1ccccc1 (centres undefined)	CYP2C19 inhib 50.9
CC(C)(C)n1nc2c(c1NC(=O)c1cccc(C(F)(F)F)c1)CS(=O)C2 (centres undefined)	none
CC1CCN(S(=O)(=O)c2ccc3c(c2)CCN3C(=O)CCC(=O)O)CC1	none (no result: CD11b adhes inh, Mac1 fbg enh)
Cc1ccc(O)c(C(=O)c2cnc3c(c2)CN(CCC(C)C)C(=O)N3)c1	CYP2C9 inh 64.5
COc1ccc(C)cc1S(=O)(=O)N1CCN(S(=O)(=O)c2cc(C)ccc2OC)CC1	CYP2C9 inh 86.9, CYP2C19 inhib 75.4
COc1ccc(N2CCN(S(=O)(=O)c3ccc4c(c3)CCCC4)CC2)c([N+](=O)[O-])c1	none
COC(=O)c1cc(CSc2nnc(NC3CCCCC3)s2)oc1C	none
COC(=O)C1(C(=O)OC)NOC2C(=O)N(c3ccccc3)C(=O)C21 (centres undefined)	none
O=c1c(Sc2ccccc2)c(C(F)(F)F)[nH]n1-c1ccccc1	CD11b adhes inh 56, CYP2C9 inh 97
CCn1c(COc2ccccc2C)nnc1SCC(=O)N1CCCCC1	none
COc1ccccc1CNC(=O)COC(=O)C1=COCCO1	CYP2C19 inhib 61
O=C(CSc1nc(-c2ccc(F)cc2)cs1)N1CCc2ccccc21	none
COc1ccc(N2C(=O)CSC2c2ccc3c(c2)OCO3)cc1 (centres undefined)	CYP2C19 inhib 89.0
O=C1CC(c2ccccc2)CC(O)=C1C=NC1CCCC1 (centres undefined)	CYP2C19 inhib 79
COc1ccccc1NC(=O)c1sc2ncn(Cc3cccc4ccccc34)c(=O)c2c1C	none (no result: CD11b adhes inh, CYP2C9 act, CYP2C9 inh, CYP2C19 inhib, CYP2C19 activ)
CCSc1nc2c(sc3ccccc32)c(=O)n1C(C)C	none
COc1cc(Cl)c(C)cc1NC(=O)COc1cc(C)nc(C(C)C)n1	CYP2C9 inh 50.9

Bioassay records deposited in PubChem BioAssay by Sanford-Burnham Center for Chemical Genomics.
